Bioassay records from PubChem BioAssay.
Methyltransferases: Primary Screen for Target Class Profiling of Small Molecule Inhibitors of Methyltransferases; AID 1745853, 2022; calls only at 40 µM; 25,000 compounds, 3.9% hits; purified enzyme, MTase-Glo SAH luminescence; active compounds read low; call rule not given here
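Each enzyme was reacted with SAM and its substrate, with compounds tested once at 40 uM; SAH formed was read by MTase-Glo luminescence.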
* marks the source's active call; other numbers are inactive results; i = inactive; + = active, no number. The sample as a whole holds a higher share of hits than the screen did. % is scaled to controls: 0 for no effect and ±100 for the full control effect.

SMILES | Methyltransferases
COc1cccc(C(=O)NCCN2CCN(c3ccc(Cl)cc3)CC2)c1 | i
CC(C)CCn1c(=O)c2ccc(C(=O)NC3CCCCC3)cc2n2c(=O)n(CC(=O)c3ccccc3)nc12 | i
O=C(CCn1ccc2cc(S(=O)(=O)N3CCCC3)ccc21)NC1CC1 | i
CC1(C)CCC(C)(C)c2cc(C#Cc3ccc(C(=O)O)cc3)ccc21 | +
COc1ccc(C(=O)Nc2cnc(-c3ccc(Cl)cc3)nc2)cc1 | i
CCC(C)NC(=O)Cn1nc2n(C(C)C)c(=O)c3ccc(C(=O)NC(C)C)cc3n2c1=O (stereo not drawn) | i
COC(=O)c1cc(COc2ccc3c(-c4ccccc4)cc(=O)oc3c2)c(C)o1 | i
CC1(C(=O)NC2CCCCCCC2)Cn2c(cc3sccc32)C(=O)N1CCCc1ccccc1 (stereo not drawn) | i
CC(C)CCN1C(=O)CSc2c(c3ccccc3n2C)C1C(=O)NCc1ccccc1 (stereo not drawn) | i
CCCn1c(=O)c2ccc(Cl)cc2n2c(=O)n(CC(=O)c3ccc(C)cc3C)nc12 | i
CCCN1C(=O)c2cc(C(=O)NCc3ccc(F)cc3)nn2CC1(C)C(=O)NC1CCCC1 (stereo not drawn) | i
O=C(CCc1nnc2n(Cc3ccccc3)c(=O)c3ccccc3n12)N1CCN(c2ccc(Cl)cc2)CC1 | i
Nc1ncnc2c1ncn2[C@H]1O[C@@H](C(=O)N2CCN(CC(=O)Nc3cccc4c3CNC4=O)CC2)[C@H](O)[C@@H]1O | +
CCOc1ccccc1CN1C(=O)c2cc3sccc3n2CC1(C)C(=O)NC1CCCC(C)C1C (stereo not drawn) | i
CCCn1c(=O)c2ccc(C(=O)NCC(C)C)cc2n2c(=O)n(CC(=O)c3ccc(OCC)cc3)nc12 | i
O=C(CCc1nnc2n(Cc3ccc(F)cc3)c(=O)c3ccccc3n12)N1CCC(N2CCCCC2)CC1 | +
CC(C)(O)/C=C1/C(=O)C(C)(C)C(=O)C(C)(C)C1(O)O[C@@H]1O[C@H](COC(=O)c2cc(O)c(O)c(O)c2)[C@@H](O)[C@H](O)[C@H]1O (stereo partly drawn) | +
CN1CCN(c2ncnc3c2CN(C2CCCCC2)C(=O)CN3C)CC1 | i
COc1cc(/C=C/C(=O)OC2CC3CCC2(C)C3(C)C)ccc1O (stereo not drawn) | i
COc1ccc(C)cc1NS(=O)(=O)c1ccc2[nH]c(=O)[nH]c2c1 | i
CC(C)CCC1(O)C(=O)C(C)(C)C(O[C@@H]2O[C@H](CO)[C@@H](O)[C@H](O)[C@H]2O)C(C)(C)C1O (stereo partly drawn) | +
CC(C)Cn1c(=O)c2ccccc2n2c(=O)n(CC(=O)Nc3ccc(Cl)cc3)nc12 | i
CC/C=C\CCO[C@@H]1O[C@H](CO)[C@@H](O)[C@H](O)[C@H]1O | +
CC(C)[C@@](C)(O)[C@@H]1CN(c2nc(-c3[nH]nc4ncccc34)c(F)cc2Cl)CCN1 | +
CCCn1cnc2c1CN(S(=O)(=O)c1ccc(F)cc1)[C@H](C(=O)OC)C2 | i
SMILES | Methyltransferases
COc1cc(CC(COC2OC(CO)C(O)C(O)C2O)c2cc(/C=C/CO)cc(OC)c2O)ccc1O (stereo not drawn) | i
CC(NC(=O)Cn1c(=O)oc2cc(S(=O)(=O)NC3CCCC3)ccc21)c1ccccc1 (stereo not drawn) | i
COC(=O)c1ccccc1N1C(=O)CSc2c(c3ccccc3n2C)C1C(=O)NCc1ccccc1OC (stereo not drawn) | i
COCCCN1C(=O)c2cc3ccc(OC)cc3n2CC1(C)C(=O)NC1CCCCCC1 (stereo not drawn) | i
Cc1ccc(NC(=O)N2CCN(c3nnnn3-c3ccccc3)CC2)cc1 | i
COc1ccccc1N1C(=O)CSc2c(c3ccccc3n2C)C1C(=O)NCc1ccc(F)cc1 (stereo not drawn) | i
Cc1cnc(C2CC2)n1C1CCCN(C(=O)c2ccoc2)C1 (stereo not drawn) | i
O=C1NC(=O)c2c1c(-c1ccccc1)cc1[nH]c3ccc(O)cc3c21 | +
COc1ccc(-c2cc3n(n2)CC(C)(C(=O)NC2CCCCC2)N(CCC(C)C)C3=O)cc1 (stereo not drawn) | i
CC(C)Cn1c(=O)c2ccccc2n2c(CCC(=O)NCc3cccnc3)nnc12 | i
CCOC(=O)c1cc2n(n1)CC(C)(C(=O)NCCC(C)C)N(c1cccc(OC)c1)C2=O (stereo not drawn) | i
C[C@@H]1O[C@@H](O[C@@H]2CO[C@@H](O[C@H]3CC[C@@]4(C)C(CC[C@]5(C)C4CC=C4[C@@H]6CC(C)(C)CC[C@]6(C(=O)O[C@@H]6O[C@H](CO)[C@@H](O)[C@H](O)[C@H]6O)CC[C@]45C)[C@]3(C)CO)[C@H](O)[C@H]2O[C@@H]2O[C@H](CO)[C@@H](O)[C@H](O)[C@H]2O)[C@H](O)[C@H](O)[C@H]1O (stereo partly drawn) | i
COc1ccc(-c2nc3ccccc3[nH]2)cc1 | +
O=C(Nc1cnc(Cl)nc1)c1ccc(F)c(F)c1 | i
CN1C(=O)c2cc(NC(=O)c3ccccc3F)ccc2N2CCN=C12 | i
CCOC(=O)c1cccc(NS(=O)(=O)c2ccc3[nH]c(=O)[nH]c3c2)c1 | i
CN(C)S(=O)(=O)N1CCc2c(nc3cc(-c4ccccc4)[nH]n3c2=O)C1 | i
COC(=O)c1cc2n(n1)CC(C)(C(=O)NC1CCCCCC1)N(c1ccc(C)cc1)C2=O (stereo not drawn) | i
COc1cc2nc(-c3ccc(N4CCN(C)CC4)cc3)nc(NCCN3CCOCC3)c2cc1OC | i
CCOC(=O)c1cc2n(n1)CC(C)(C(=O)NCc1ccccc1)N(Cc1cccc(OC)c1)C2=O (stereo not drawn) | i
COc1cc2c(cc1OC)CN(CCc1ccc(NC(=O)c3cc(OC)c(OC)cc3NC(=O)c3cnc4ccccc4c3)cc1)CC2 | i
COc1ccccc1CNC(=O)C1(C)Cn2nc(-c3ccccc3)cc2C(=O)N1c1ccc(F)cc1 (stereo not drawn) | i
COCCCNC(=O)C1(C)Cn2nc(-c3ccccc3)cc2C(=O)N1Cc1ccccc1Cl (stereo not drawn) | i
CC(C)CCNC(=O)C1(C)Cn2c(c(-n3cccc3)c3ccccc32)C(=O)N1Cc1ccco1 (stereo not drawn) | i
OC[C@H]1O[C@@H](Oc2ccccc2)[C@H](O)[C@@H](O)[C@@H]1O | i
SMILES | Methyltransferases
COc1cc(/C=C/C(=O)OC[C@H]2O[C@@H](OC3OC=C(C(=O)O)C4C(O)CC(C)(O)C34)[C@H](O)[C@@H](O)[C@@H]2O)cc(OC)c1O (stereo partly drawn) | +
O=C(NCCc1ccccc1)c1ccc2c(=O)[nH]c3c(C(=O)NCC4CCCO4)sc(=S)n3c2c1 (stereo not drawn) | +
CCN(CC)CCCN1C(=O)c2cc3occc3n2CC1(C)C(=O)NC1CCCCCC1 (stereo not drawn) | i
CN1CCN(c2ccc(C(=O)Nc3n[nH]c4ccc(Cc5cc(F)cc(F)c5)cc34)c(NC3CCOCC3)c2)CC1 | i
CC(C)(C)c1ccc(S(=O)(=O)/C=C/C#N)cc1 | +
COc1ccc(CCNC(=O)c2cc3n(n2)CC(C)(C(=O)NCCC(C)C)N(C)C3=O)cc1OC (stereo not drawn) | i
CCCN1C(=O)c2c(C(=O)NCc3ccc(N(C)C)cc3)ncn2CC1(C)C(=O)NCc1ccc(F)cc1 (stereo not drawn) | i
COc1ccc(S(=O)(=O)N2CCCC(c3nnnn3-c3ccccc3)C2)cc1 (stereo not drawn) | i
CC1(C(=O)NCc2ccccc2)Cc2ccccc2C(=O)N1Cc1ccc(C(F)(F)F)cc1 (stereo not drawn) | i
O=C(CCCc1nc2ccccc2s1)N1CCc2nc3cc(-c4ccccc4)[nH]n3c(=O)c2C1 | i
